Inconclusive results are not listed. A number with no mark means an inactive call. Active and inactive are the calls of the source. The call rests on the fitted dose curve; in most records, active means well fitted inhibition curve with a large enough effect; inconclusive means small, poorly fitted or top-dose-only effect; inactive means flat fitted curve, though single readings scatter.
biological target: Calcium and integrin-binding protein 1 (Homo sapiens) (UniProt Q99828); experiment: Primary qHTS for Identification of Calcium Integrin Binding Protein 1 (CIB1) Competitor (AID 1508620); conditions: CIB1-GST / FITC-alphaIIb peptide fluorescence polarization; series mostly up to 114 µM; activity change, negative = inhibition: at the top concentration;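 further: GST tagged CIB1 binding a fluorescein labelled alphaIIb integrin peptide tracer; top concentration of the series differs between compounds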
Sequence (Q99828 whole entry, looked up): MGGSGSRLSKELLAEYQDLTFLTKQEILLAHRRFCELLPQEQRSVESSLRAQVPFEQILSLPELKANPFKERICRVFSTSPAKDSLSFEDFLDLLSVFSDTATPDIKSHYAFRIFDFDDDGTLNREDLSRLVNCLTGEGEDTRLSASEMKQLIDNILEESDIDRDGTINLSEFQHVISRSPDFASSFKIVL
Procedure, shortened: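 CIB1-GST (1 uM final) and compound incubated 15 min at room temperature before adding FITC-alphaIIb peptide tracer (100 nM final). Competition for binding read by fluorescence polarization (ex 480, em 540) after another 15 min at room temperature.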
On the % scale 0 is the no-effect control and ±100 the full control effect.

| SMILES | activity change, negative = inhibition | Potency |
| --- | --- | --- |
| COc1ccc(N2Cc3cccc(C(=O)O)c3C2=O)c(OC)c1 | -2.62% |  |
| O=C1CC(c2ccccc2)CC2=C1C1(CCCCC1)N=C(Nc1nc3ccccc3o1)N2 (centres undefined) | -0.551% |  |
| Cc1nnc(CN(C)c2ncnc3ccc(-c4ccc5c(c4)OCO5)cc23)o1 | -6.68% |  |
| CC(C)(C)OC(=O)N1CCN(c2ccc(NCc3ccc(-c4ccc(C(C)(C)C)cc4)o3)cc2)CC1 | 4.2% |  |
| COc1ccc(C2=Nn3c(nnc3-c3cc(OC)cc(OC)c3)SC2)cc1 | 5.21% |  |
| Cc1ccnc(NC(=S)NCCNc2cccc(C(F)(F)F)c2)c1 | -4.66% |  |
| CC(=O)N[C@H](C(=O)N[C@@H](C)C(=O)N[C@H](C#N)CC(=O)O)C(C)C | 3.24% |  |
| C=Cc1cc(F)c(S(=O)(=O)N2CCN(S(=O)(=O)c3ccc4c(c3)OCCO4)CC2)cc1F | 7.85% |  |
| COc1ccc(C2=Nn3c(nnc3-c3ccccc3F)SC2)cc1OC1CCCC1 | 2.64% |  |
| COc1cccc(C2c3c(ncn(-c4cccc(C)c4)c3=N)Oc3ccc4ccccc4c32)c1 (centres undefined) | 8.38% |  |
| Cc1ccc(NS(=O)(=O)c2ccc3c(c2)CCC(C)(C)O3)cc1C | -0.038% |  |
| Cc1ccc(-c2nn3c(C)nnc3s2)cc1NCc1ccc(-c2cccc(Cl)c2)o1 | -5.42% |  |
| Cc1cccc(NC(=O)c2cnn3c(C)cc(C)nc23)c1 | 2.65% |  |
| CNc1oc(-c2ccc3c(c2)OCCO3)nc1C#N | 1.76% |  |
| Cc1ccnc(NC(=S)N[C@@H]2CCN(c3cccc(C(F)(F)F)c3)C2)c1 | -14.4% |  |
| Cc1cnc(-c2ccccc2C(C)C)nc1NCc1cccs1 | 1.21% |  |
| Cc1c(P(=S)(c2ccccc2)c2ccccc2)c2ccccc2n1C(=O)NCc1ccccc1 | 3.86% |  |
| O=C(COC(=O)CNC(=O)C1CCCCC1)Nc1cc(C(F)(F)F)ccc1Cl | -3.04% |  |
| O=S(=O)(NC1CCC(CNS(=O)(=O)c2c(F)cccc2F)CC1)c1ccc2c(c1)OCCO2 (centres undefined) | -2.93% |  |
| N#Cc1nc(Nc2cc(Cl)cc(Cl)c2)nc(NC2CCCC2)n1 | 4.14% |  |

| SMILES | activity change, negative = inhibition | Potency |
| --- | --- | --- |
| O=S(=O)(Nc1ccc(O)c2ncccc12)c1ccccc1F | -13% |  |
| COc1ccc(CN(Cc2ccccc2)C(=O)c2ccccc2O)cc1 | 2.91% |  |
| C=Cc1ccc(C(=O)N2CCCC(CCC(=O)N3CCN(c4ccccn4)CC3)C2)cc1 (centres undefined) | -0.21% |  |
| CCc1cccc(Nc2nn3c(=O)c4ccccc4nc3s2)c1 | 2.87% |  |
| CC(=O)Nc1ccc(-c2csc(N3CCC(C(N)=O)CC3)n2)cc1 | -2.3% |  |
| CN(C)CCNc1ncnc2ccc(-c3ccc4c(c3)OCO4)cc12 | 3.94% |  |
| NC(=O)C1CCN(c2ncc(-c3ccc(Cl)cc3)s2)CC1 | -0.275% |  |
| COc1cc(F)c(S(=O)(=O)N2CCN(S(=O)(=O)c3cccc(NC(C)=O)c3)CC2)c(F)c1 | -4.54% |  |
| CN(CCc1cnc[nH]1)c1ncnc2ccc(-c3ccc4c(c3)OCO4)cc12 | -5.48% |  |
| COc1ccc(OC)c(-c2nnc3n2N=C(c2c(OC)cccc2OC)CS3)c1 | 6.05% |  |
| Cc1ccc(NS(=O)(=O)c2ccc3c(c2)C(Cl)(Cl)C(=O)N3)cc1C | 4.95% |  |
| FC(F)(F)c1cc(-c2ccc(CNc3nc(C4CCCC4)nc4ccccc34)cc2)ccn1 | 18.9% |  |
| Cc1csc(CNc2ncnc3ccc(-c4ccc(C(C)O)o4)cc23)n1 (centres undefined) | -15.6% |  |
| Cc1cccc(C)c1SC1=NS(=O)(=O)c2ccccc21 |  | inactive |
| COc1ccc(C2Nc3ccccc3C(=O)N2Cc2ccccc2)cc1COc1cccc(Cl)c1 (centres undefined) | -1% |  |
| O=C(Nc1ccc2ccccc2c1)Nc1nnc(-c2cccnc2)s1 | 1.17% |  |
| CC(C)(C)OC(=O)NCCOCCOCCOc1ccc(-c2no[n+]([O-])c2C#N)cc1 | 1.77% |  |
| Cc1sc(NC(=O)Cc2ccc3c(c2)OCO3)nc1-c1ccc2c(c1)CCN2C(=O)c1ccccc1Cl | 8.57% |  |
| CCCCCCNC(=O)Nc1nnc(-c2ccncc2)s1 | -5.35% |  |

Source: PubChem BioAssay (NCATS)
